This is part of a sample that, as a whole, favours compounds with a hit. Of some 79,000 tested, about 15% had one in any assay. Cut-off read from the data, not from the text of the source: active = growth inhibition above about 70%; inactive = the rest.
Legend:
[1] = NCI Yeast Anticancer Drug Screen. Data for the rad50 strain (AID 155);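 note: 0% = growth of vehicle-only cultures of the same strain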; settings: S. cerevisiae rad50 strain growth inhibition; at 50.0 µM; active compounds read high
Summary of the method: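 Growth of the mutant yeast was measured after compound exposure and referenced to vehicle-treated cultures.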

[2] = NCI Yeast Anticancer Drug Screen. Data for the mec2-1 strain (AID 157); settings: S. cerevisiae mec2-1 strain, at 50.0 µM, active compounds read high
Summary of the method: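 Readout is yeast growth inhibition, normalised to vehicle-treated controls, in the mec2-1 strain exposed to compound.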

[3] = NCI Yeast Anticancer Drug Screen. Data for the sgs1 mgt1 strain (AID 161);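 note: 0% = growth of cultures given vehicle only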; settings: S. cerevisiae sgs1 mgt1 strain, at 50.0 µM, active compounds read high
Summary of the method: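 Growth of a repair-deficient yeast mutant was monitored after compound treatment and expressed as inhibition relative to vehicle-treated cultures.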

[4] = NCI Yeast Anticancer Drug Screen. Data for the cln2 rad14 strain (AID 165);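 note: 0% = growth equal to vehicle treated cultures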; settings: S. cerevisiae cln2 rad14 strain, at 50.0 µM, active compounds read high
Summary of the method: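 Relative to vehicle controls, growth inhibition of compound-treated cln2 rad14 yeast was recorded.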

[5] = NCI Yeast Anticancer Drug Screen. Data for the bub3 strain (AID 167); settings: S. cerevisiae bub3 mutant strain, at 50.0 µM, active compounds read high
Summary of the method: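 Whole-cell yeast assay. The mutant strain was incubated with compounds, and growth inhibition was determined by comparison with vehicle-treated cells.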

[6] = NCI Yeast Anticancer Drug Screen. Data for the mlh1 rad18 strain (AID 175); settings: S. cerevisiae mlh1 rad18 strain growth inhibition; at 50.0 µM; active compounds read high
Summary of the method: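 Test agents were incubated with a yeast strain of defined genotype (DNA damage repair defect). Inhibition of growth was derived by comparison with vehicle-exposed cultures.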

Measured: growth inhibition

C=C1C2CC(OC(C)=O)C3(C)C(c4ccoc4)OC(=O)[C@@H](O)[C@]13OC1C[C@H](OC(C)=O)C(C)(C)[C@H](C(O)C(=O)OC)[C@]12C (stereo partly specified)
inactive: [1] -11.8% | [2] -34.4% | [3] 2.4% | [4] 3.45% | [5] -8.1% | [6] 0.25%

N#CN=C(N(Cc1ccccc1)Cc1ccccc1)N(Cc1ccccc1)Cc1ccccc1
inactive: [1] -3.65% | [2] -12.4% | [3] -18.6% | [4] 20.6% | [5] 12.4% | [6] -14.1%

C=CC(=O)OCC(C)(C)[N+](=O)[O-]
inactive: [1] 18.4% | [2] 15.7% | [3] 12.8% | [4] 2.35% | [5] -3.65% | [6] 1.55%

Cc1cccc(C2CCCCC2OS(C)(=O)=O)c1 (stereo unspecified)
inactive: [1] -2.95% | [2] -6.4% | [3] -16.9% | [4] -10.1% | [5] 11.8% | [6] -13.6%

C[N+]1=CN(c2ccc(Cl)cc2)Cc2cc(Cl)ccc21
inactive: [1] 31.1% | [2] -12.1% | [3] 25.6% | [4] 13.4% | [5] 40.1% | [6] 34%

CC(=O)OC1CCC23COC(CC(C)C2C)C3(Cl)C1 (stereo unspecified)
inactive: [1] -0.7% | [2] -4.65% | [3] -3.25% | [4] -8.1% | [5] -11.2% | [6] 5.05%

Cc1nc(=S)c2[nH]c(=S)[nH]c2[nH]1
inactive: [1] -2.7% | [2] -16.1% | [3] -3.8% | [4] -18.8% | [5] -1.9% | [6] -8.2%

CCCNC(=O)N(CCN(C)C)S(=O)(=O)c1ccc(Cl)cc1
inactive: [1] -38.9% | [2] -6.75% | [3] -13.6% | [4] -18.9% | [5] -21.1% | [6] -17.4%

COc1ccc(C2C(C#N)=C(N)NC(=O)C2C(N)=O)cc1 (stereo unspecified)
inactive: [1] -12.6% | [2] -11.8% | [3] -16.8% | [4] -0.1% | [5] -4.05% | [6] -19.4%

COc1ccc2ccccc2c1Cc1c(O)ccc2ccccc12
inactive: [1] 15.7% | [2] -4.55% | [3] 0.75% | [4] -40% | [5] -3.1% | [6] 8%

CC(=O)OC1CCC2(C)C(CCC3C2CCC2(C)C(C(C)=O)CCC32)C1 (stereo unspecified)
inactive: [1] 4.25% | [2] -9.05% | [3] 2.35% | [4] -11.9% | [5] 10.4% | [6] 14.9%

Cc1cc(=O)oc2cc(OCc3ccccc3)cc(O)c12
inactive: [1] 22.8% | [2] 4.2% | [3] 21.8% | [4] -3.3% | [5] 6.45% | [6] 12.8%

C=CCCCCCCCCO
inactive: [1] -12.1% | [2] -3.6% | [3] 8.3% | [4] -13% | [5] -10% | [6] -8.6%

O=C1NC2(CCN(CCCC3(c4ccc(F)cc4)OCCO3)CC2)Oc2ccccc21
inactive: [1] -11.6% | [2] -35.7% | [3] -1.15% | [4] -11.6% | [5] 5.8% | [6] -55.7%

CC(=O)Nc1ccc(-c2nnc(SCC(=O)Nc3ccc(C)cc3)o2)cc1
inactive: [1] -15% | [2] -5.5% | [3] -5.8% | [4] 8.4% | [5] -13.7% | [6] -38.3%

NC1CCCCC1N.O=S(=O)([O-])CCCNC1CCCCC1.O=S(=O)([O-])CCCNC1CCCCC1.[Pt+4]
inactive: [1] -6.3% | [2] -8.15% | [3] -15.7% | [4] -23.6% | [5] -21.1% | [6] 15.9%

Cn1c(=O)nc2n(C)c3ccccc3cc-2c1=O
inactive: [1] 9.95% | [2] -12.4% | [3] -3.95% | [4] -6.85% | [5] -12.7% | [6] 1.8%

Oc1ccc(Cl)cc1/C=N\N=C\c1cc(Cl)ccc1O
inactive: [1] -50.3% | [2] -1.1% | [3] 5.75% | [4] -36.1% | [5] 3.15% | [6] 8.85%

CCC(CC)C(=O)OCCOc1ccccc1
inactive: [1] 0.9% | [2] -0.25% | [3] 3.95% | [4] -20.2% | [5] 19.4% | [6] -1.8%

C[C@@H](C1CC[C@H]2[C@@H]3[C@@H]4O[C@@H]4[C@@]4(O)CC=CC(=O)[C@]4(C)[C@H]3C[C@H](O)[C@]12C)[C@H]1C[C@]2(C)O[C@]2(C)C(=O)O1 (stereo partly specified)
inactive: [1] 1.35% | [2] -3.25% | [3] -2.9% | [4] 29.5% | [5] 2.65% | [6] -48.6%

O=C(O)C(=O)C(=O)O
inactive: [1] -23% | [2] -41.8% | [3] -9.65% | [4] -10.1% | [5] -1.45% | [6] -5.45%

— PubChem BioAssay (NCI)
